# Reference: the supplement of paper PMC3898565
# ± gives the uncertainty stated by the source.
# Tested on: U87
# Assay: cell viability relative to vehicle control; higher = less growth inhibition (less active)
# Conditions: 10 µM; 72 h
# 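Further: viable cell number estimated from Alamar Blue fluorescence read at 560/90, part of a single-dose primary screen of an FDA-approved drug library.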
row,SMILES,cell viability [%]
1,O=C(O[C@@H]1C[C@@H]2C[C@H]3C[C@H](C1)N2CC3=O)c1c[nH]c2ccccc12,105.8 ± 0.72
2,CCOC(=O)N1CCC(=C2c3ccc(Cl)cc3CCc3cccnc32)CC1,102 ± 2.4
3,COC(=O)C1=C(C)NC(C)=C(C(=O)OCC(C)C)C1c1ccccc1[N+](=O)[O-] (stereo not given) [Nisoldipine],48.4 ± 5
4,Cc1c(C(=O)NN2CCCCC2)nn(-c2ccc(Cl)cc2Cl)c1-c1ccc(I)cc1,106 ± 1.3
5,CN1CCN(CCCN2c3ccccc3Sc3ccc(C(F)(F)F)cc32)CC1 [Trifluoperazine],103 ± 0.17
6,COc1cc(N)c(Cl)cc1C(=O)NC1CCN(CCCOc2ccc(F)cc2)CC1OC (stereo not given) [Cisapride],103.5 ± 0.4
7,Nc1[nH]c(=O)ncc1F,102 ± 1.7
8,CC(C)NCC(O)COc1ccc(CCOCC2CC2)cc1 (stereo not given) [Betaxolol],100.4 ± 0.2
9,CCCCC[C@H](O)/C=C/[C@H]1[C@H](O)CC(=O)[C@@H]1CCCCCCC(=O)O [Prostaglandin E1],105.7 ± 0.69
10,CC(C)(C)C(O)/C=C/c1ccc2c(c1)OCO2 (stereo not given) [Stiripentol],105.6 ± 0.6
11,C#C[C@]1(O)CC[C@H]2[C@@H]3CCc4cc(OC)ccc4[C@H]3CC[C@@]21C,102.9 ± 0.33
12,CC1(C)C[C@@H]1C(=O)N/C(=C\CCCCSC[C@H](N)C(=O)O)C(=O)O,129 ± 3.1
13,O=C(CCNNC(=O)c1ccncc1)NCc1ccccc1,107.8 ± 0.97
14,Cc1nc(=O)c2cc(CN(C)c3ccc(C(=O)N[C@@H](CCC(=O)O)C(=O)O)s3)ccc2[nH]1,85.4 ± 1.4
15,CC(C)NCC(O)c1ccc(NS(C)(=O)=O)cc1 (stereo not given) [Sotalol],101.7 ± 0.99
16,CCN1CCC[C@H]1CNC(=O)c1c(O)c(Cl)cc(Cl)c1OC [Raclopride],99.9 ± 6.5
17,C[C@]12CC[C@@H]3c4ccc(O)cc4CC[C@H]3[C@@H]1CC[C@@H]2O,97.2 ± 2.4
18,CCC(C)n1ncn(-c2ccc(N3CCN(c4ccc(OCC5COC(Cn6cncn6)(c6ccc(Cl)cc6Cl)O5)cc4)CC3)cc2)c1=O (stereo not given),21.4 ± 2.1
19,C[C@@H]1O[C@@H](OC[C@H]2O[C@@H](Oc3c(-c4ccc(O)c(O)c4)oc4cc(O)cc(O)c4c3=O)[C@H](O)[C@@H](O)[C@@H]2O)[C@H](O)[C@H](O)[C@H]1O,91.89 ± 0.76
20,Nc1c2c(nc3c1CCC3)CCCC2,97.1 ± 5.7

row,SMILES,cell viability [%]
1,CCN1CCN(c2cc3c(cc2F)c(=O)c(C(=O)O)cn3C2CC2)CC1,109 ± 1.3
2,COc1cc2nc(N(C)CCCNC(=O)C3CCCO3)nc(N)c2cc1OC (stereo not given),101 ± 1.4
3,CC(=O)N1CCN(c2ccc(OCC3COC(Cn4ccnc4)(c4ccc(Cl)cc4Cl)O3)cc2)CC1 (stereo not given) [Ketoconazole],94.3 ± 13
4,C[C@]12CCC(=O)C=C1CC[C@@H]1[C@@H]2C(=O)C[C@@]2(C)[C@H]1CC[C@]2(O)C(=O)CO,102 ± 2.8
5,NNCCc1ccccc1,104.4 ± 0.9
6,CC(=O)CCCCn1cnc2c1c(=O)n(C)c(=O)n2C,105 ± 1.2
7,CC(C)c1nc(CN(C)C(=O)N[C@H](C(=O)N[C@@H](Cc2ccccc2)C[C@H](O)[C@H](Cc2ccccc2)NC(=O)OCc2cncs2)C(C)C)cs1,102 ± 3
8,OCCOCCN1CCN(C2=Nc3ccccc3Sc3ccccc32)CC1,99.6 ± 2.8
9,CC(Cc1ccccc1)(NC(=O)CN)c1ccccc1 (racemic),93.1 ± 3.1
10,CN1C(=O)CC[C@H]1c1cccnc1 [(-)-Cotinine],94.6 ± 10
11,C=C1/C(=C\C=C2/CCC[C@]3(C)[C@@H]([C@H](C)CCCC(C)(C)O)CC[C@@H]23)C[C@@H](O)C[C@@H]1O,105 ± 2.2
12,CC(=O)NC[C@H]1CN(c2ccc(N3CCOCC3)c(F)c2)C(=O)O1,103 ± 1.8
13,C[C@H](N[C@@H](CCc1ccccc1)C(=O)O)C(=O)N1CCC[C@H]1C(=O)O,98.3 ± 1.7
14,Cc1ccsc1C(=CCCN1CCC[C@@H](C(=O)O)C1)c1sccc1C,104 ± 1.1
15,CN(C)CCCSc1ccccc1NC(=O)/C=C/c1ccccc1 [Cinanserin],103.3 ± 0.66
16,NC1CCN(c2nc3c(cc2F)c(=O)c(C(=O)O)cn3-c2ccc(F)cc2F)C1 (stereo not given),98.01 ± 0.56
17,CCOC(=O)c1ncn2c1CN(C)C(=O)c1cc(F)ccc1-2,103 ± 1.8
18,CN(CCCN1c2ccccc2CCc2ccccc21)CC(=O)c1ccc(Cl)cc1,107 ± 2.2
19,CN(C)CCOC(c1ccccc1)c1ccccc1 [Diphenhydramine],103 ± 1.1
20,C[C@H]1COc2c(C3(N)CC3)c(F)cc3c(=O)c(C(=O)O)cn1c23,101.8 ± 0.5
